Results filed as inconclusive are left out. Where a call stands in place of a potency, no number is given. Values without a mark were called inactive. Active and inactive are the calls of the source. Calls come from the whole dose curve; as a rule, active = well fitted curve in the direction sought with a large enough effect; inconclusive = small, poorly fitted or top-dose-only effect, or another doubt; inactive = no such curve, though single readings can be large; an effect the other way counts as inactive or inconclusive.

Consider 32 compounds from PubChem BioAssay (NCATS).

The test system of assay [1] is Zika virus NS2B-NS3 protease (unlinked complex). As to the kind of experiment: Primary screen GU Rhodamine qHTS for Zika virus inhibitors: Unlinked NS2B-NS3 protease assay (AID 1347159). Note: nearly all actives have a fitted effect of over 60% in size. The note with it: Recombinant ZIKV NS2B-NS3 protease, Rhodamine110 substrate fluorescence; series mostly up to 107 µM. Put shortly:
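Enzyme 25 nM in Tris-HCl pH 8.0 + 0.01% Tween 20; compounds up to 114 microM, 15 min RT dark; + Rhod110 substrate 1.5 microM; read t0 and 15 min; delta fluorescence → % inhibition → 4-parameter Hill fit.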

The test system of assay [2] is Zika virus NS2B-NS3 protease (linked construct). As to the kind of experiment: Primary screen NINDS Rhodamine qHTS for Zika virus inhibitors (AID 1347160). Note: nearly all actives have a fitted effect of over 55% in size. The note with it: purified NS2B-NS3 protease, Rhodamine110 substrate fluorescence; series mostly up to 57.1 µM. An outline of the steps: (§1)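 Enzyme (25 nM, linked NS2B-NS3) was preincubated 15 min with compound in 10 mM Tris-HCl pH 8.0, 0.01% Tween 20. Rhodamine110 substrate (1.5 microM) was then added and fluorescence read at start and after 15 min.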
In general terms: Quantitative high-throughput screening tests each substance at several concentrations.

Assay [3] can be described thus: Confirmatory screen NINDS Rhodamine qHTS for Zika virus inhibitors (AID 1347161).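 Note: purified Zika NS2B-NS3 protease with linked NS2B cofactor domain and Rhodamine110 peptide substrate; nearly all actives have a fitted effect of over 60% in size.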 The following applies: purified enzyme assay, Rhodamine110 substrate fluorescence, 15 min; series mostly up to 38.1 µM. Put shortly: as §1
The test system of assay [4] is Zika virus NS2B-NS3 protease (linked). Put plainly: 384 well plate NINDS AMC confirmatory qHTS for Zika virus inhibitors (AID 1347163). Note: potency is the fitted concentration of half-maximal effect; nearly all actives have a fitted effect of over 50% in size. The following applies: Recombinant NS2B-NS3 protease, Ac-VKTGKR-AMC fluorescence. Put shortly:
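Fluorescence at 355/460 nm was read after 25 minutes of cleavage of 30 microM Ac-VKTGKR-AMC at room temperature, in the dark. Before substrate addition, compounds (up to 1 mM final) sat ~15 minutes with 5, 30 or 60 nM linked protease. Signals were normalized to no-enzyme and no-inhibitor wells.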

A short description of assay [5]: Vero cells viability qHTS for Zika virus inhibitors (AID 1347167). The note with it: cytotoxicity counter-screen (Zika); series mostly up to 45.9 µM. An outline of the steps: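 To flag cytotoxic protease inhibitors, viability is measured by ATP-dependent luminescence (CellTiter Glo) after cells attached overnight receive compound for 24 to 48 hours in DMEM with 4% FBS.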

With `COC1C(O)C(C)OC(OC2C(CO)O[C@@H](O[C@@H]3CC4CCC5C(CC[C@]6(C)[C@@H](C7=CC(=O)OC7)CC[C@]56O)[C@@]4(C)[C@H](O)C3)C(O)C2O)C1O` (stereo partly drawn), the Potency entry in assay [1] and in assay [2] was “inactive” in each case.

Regarding `CC1C/C=C/C(O)C(O)CC/C=C/c2cc(O)cc(O)c2C(=O)O1` (stereo not drawn), the Potency result in assay [1] and in assay [2] was “inactive” throughout.

In the case of `CCc1[nH]c2ccc(OC)cc2c1CCN(C)C`, the Potency result in assay [1] and in assay [2] was “inactive” in each case.

Consider `C[C@H]1O[C@@H](O[C@H]2C[C@@H](O)[C@]3(CO)C4C(CC[C@]3(O)C2)[C@@]2(O)CC[C@H](C3=CC(=O)OC3)[C@@]2(C)C[C@H]4O)[C@@H](O)[C@@H](O)[C@H]1O` (stereo partly drawn), for which the Potency result in assay [1] and in assay [2] was “inactive” each time.

As to `CC(=O)OC12C(O)C(C)C3(O)C4C=C(C)C(=O)C4CC(CO)=CC3C1C2(C)C` (stereo not drawn), the Potency entry in assay [1] and in assay [2] was “inactive” in each case.

As for `CN1CCC[C@@H]1Cc1c[nH]c2ccc(Nc3ncccc3[N+](=O)[O-])cc12`, the Potency result in assay [1] and in assay [2] was “inactive” throughout.

Regarding `C/C=C(\C)C(=O)O[C@H]1[C@H](OC(C)=O)[C@]2(CO)[C@H](O)[C@H](O)[C@]3(C)C(=CCC4[C@@]5(C)CC[C@H](O[C@@H]6O[C@H](C(=O)O)[C@@H](O)[C@H](O[C@@H]7OC[C@H](O)[C@H](O[C@@H]8OC[C@H](O)[C@H](O)[C@H]8O)[C@H]7O)[C@H]6O[C@@H]6O[C@H](CO)[C@@H](O)[C@H](O)[C@H]6O)C(C)(C)C5CC[C@]43C)[C@@H]2CC1(C)C` (stereo partly drawn), the activity change, negative = inhibition is -9.49% [at 19.1 µM] in assay [1] and 4.93% [at 10.7 µM] in assay [2].

Take `O=C(N1CCOCC1)N1CCN(c2ccc(Cl)cc2)CC1`: the Potency entry in assay [1] and in assay [2] was “inactive” in each case.

As to `COC1CC(OC2CCC3(C)C(CCC4C3CCC3(C)C(C5=CC(=O)OC5)C(OC(C)=O)CC43O)C2)OC(C)C1OC1OC(CO)C(O)C(O)C1O` (stereo not drawn), the Potency result in assay [1] and in assay [2] was “inactive” in each case.

On to `Cc1cn(C[C@H](N)C(=O)O)c(=O)n(Cc2cc(-c3ccccc3)sc2C(=O)O)c1=O`, for which the Potency result in assay [1] and in assay [2] was “inactive” each time.

Take `C=C[C@H]1CN2CC[C@H]1C[C@@H]2[C@@H](O)c1ccnc2ccccc12`: the Potency result in assay [1] and in assay [2] was “inactive” throughout.

`COCC1OC(=O)c2coc3c2C1(C)C1=C(C3=O)C2CCC(=O)C2(C)CC1O` (stereo not drawn): the Potency entry in assay [1] and in assay [2] was “inactive” throughout.

For the compound `COc1cc2c(cc1OC)[C@@]13CCN4CC5=CCO[C@H]6CC(=O)N2[C@H]1[C@H]6[C@H]5C[C@H]43`, the Potency result in assay [1] and in assay [2] was “inactive” in each case.

As for `CO[C@H]1[C@H](O)[C@H](O[C@H]2CC[C@]3(C)C4CC[C@]5(C)[C@H](C6=CC(=O)OC6)CC[C@]5(O)C4CC[C@@H]3C2)O[C@@H](C)[C@@H]1O` (stereo partly drawn), the Potency entry in assay [1] and in assay [2] was “inactive” each time.

In the case of `COc1cc(C)[nH]c(=O)c1CNC(=O)c1c(C)n([C@H](C)C2CCOCC2)c2ccccc12`, the Potency entry in assay [1] and in assay [2] was “inactive” throughout.

In the case of `C[C@@H]1C(=O)O[C@H]2[C@H](O)[C@@]34[C@@H]5OC(=O)[C@@]3(O[C@@H]3OC(=O)[C@@H](O)[C@@]34[C@H](C(C)(C)C)[C@H]5O)[C@@]12O`, the Potency result in assay [1] and in assay [2] was “inactive” throughout.

Consider `C[C@H]1C(=O)O[C@H]2[C@H](O)[C@]34C5OC(=O)[C@]3(O[C@@H]3OC(=O)[C@H](O)C34[C@H](C(C)(C)C)[C@H]5O)C12O` (stereo partly drawn), for which the Potency entry in assay [1] and in assay [2] was “inactive” in each case.

With `COC1C(O)C(OC2CCC3(C=O)C(CCC4C3CCC3(C)C(C5=CC(=O)OC5)CCC43O)C2)OC(C)C1OC1OC(CO)C(O)C(O)C1O` (stereo not drawn), the Potency result in assay [1] and in assay [2] was “inactive” throughout.

`COC(=O)C1(C)CCC(O)C2(C)c3c(O)cc(C(C)C)cc3C(O)C(OC(C)=O)C12` (stereo not drawn): the Potency entry in assay [1] and in assay [2] was “inactive” in each case.

Turning to `C=C(CO)C(=O)O[C@H]1C/C(C)=C/CC/C(CO)=C/[C@H]2OC(=O)C(=C)[C@H]12`, the Potency result in assay [1] and in assay [2] was “inactive” throughout.

Regarding `CC(C)C1(OO)C=C2C(=O)CC3C(C)(C(=O)O)CCCC3(C)C2CC1` (stereo not drawn), the Potency entry in assay [1] and in assay [2] was “inactive” throughout.

In the case of `CC(N)Cc1c[nH]c2ccccc12` (stereo not drawn), the Potency entry in assay [1] and in assay [2] was “inactive” in each case.

Take `CC1=C2C(=O)C3[C@@H](CC=C4C[C@@H](O)CC[C@@]43C)[C@@H]2CC[C@]12O[C@@H]1C[C@H](C)CN[C@H]1[C@H]2C` (stereo partly drawn): the Potency result in assay [1] and in assay [2] was “inactive” throughout.

For `C[C@]12CC[C@H]3[C@@H]([C@H](O)CC4=CC(=O)CC[C@@]43C)[C@@H]1CC[C@@H]2O`, the Potency result in assay [1] and in assay [2] was “inactive” in each case.

For `C/C=C(\C)C(=O)OC1C(C)OC(OC2C(C)OC(OC3CCC4(C)C(=CCC5C4CCC4(C)C(C(C)OC6OC(COC7OC(CO)C(O)C(O)C7O)C(O)C(O)C6O)CCC54O)C3)CC2OC)C(O)C1OC` (stereo not drawn), the Potency entry in assay [1] and in assay [2] was “inactive” in each case.

For `C/C=C(\C)C(=O)OC1CC2C(CC=C3CC(OC4CC(OC)C(OC5CC(OC)C(OC6OC(C)C(OC7OC(CO)C(O)C(O)C7O)C(OC)C6O)C(C)O5)C(C)O4)CCC32C)C2(O)CCC(C(C)=O)C12C` (stereo not drawn), the Potency entry in assay [1] and in assay [2] was “inactive” throughout.

Regarding `CC(=O)O[C@H]1C[C@@H](OC(C)=O)C(C)(C)C2C[C@@H](O)[C@]3(C)C(CC[C@@]4(C)[C@H](C5=CC(=O)OC5O)C[C@H]5O[C@]543)[C@]21C` (stereo partly drawn), the Potency result in assay [2] is “inactive”.

For `CCN1C[C@]2(COC)[C@H](O)C[C@H](OC)[C@]34[C@@H]5C[C@]6(O)[C@H](OC(=O)c7ccccc7)[C@@H]5[C@@](O)([C@H]([C@H](OC)[C@H]23)[C@@H]14)[C@@H](O)[C@@H]6OC`, the Potency result in assay [2] was “inactive”.

As to `O=C1OC2(c3cc(Br)c(O)cc3Oc3c2cc(Br)c(O)[c]3[Hg])c2ccccc21` (stereo not drawn), in assay [3], the Potency entry was “inactive”.

`CN(C)[C@@H]1C(=O)C(C(N)=O)=C(O)[C@@]2(O)C(=O)C3=C(O)c4c(O)ccc(Cl)c4[C@@](C)(O)[C@H]3C[C@@H]12`: the Potency in assay [4] was 562 nM (active).

Regarding `C[C@@H]1[C@@H]2Cc3ccc(O)cc3[C@@]1(C)CCN2CC1CC1`, the compound was called inactive in assay [5].

On to `CC[C@H](C)[C@H]1O[C@]2(C=C[C@@H]1C)C[C@@H]1C[C@@H](C/C=C(\C)[C@@H](O[C@H]3C[C@H](OC)[C@@H](O[C@H]4C[C@H](OC)[C@@H](O)[C@H](C)O4)[C@H](C)O3)[C@@H](C)/C=C/C=C3\CO[C@@H]4[C@H](O)C(C)=C[C@@H](C(=O)O1)[C@]34O)O2`, for which, in assay [5], the compound was classed as inactive.
